Hsp90 block: displaces geldanamycin probe from tumor Hsp90; P07900; NCI-N417 lysate Hsp90, Cy3B-geldanamycin FP displacement; inhibition, % at 30 µM; 64,000 tested, 0.35% active; AID 429;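 active = inhibition above 50%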;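 also: 0% = tracer plus lysate wells and 100% = tracer alone without lysate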
MKP-1 inh: inhibitors of human MKP-1 phosphatase. P28562. recombinant MKP-1, OMFP hydrolysis fluorescence. inhibition, %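 (compounds tested at a single concentration somewhere between 10 and 100 µM)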. 65,000 tested, 0.15% active. AID 374;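 active = inhibition above about 50%, limit read from the data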;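 also: 0% = DMSO max control wells and 100% = wells with enzyme stopped by NaOH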
Autofluor 339: intrinsic fluorescence of library compounds, ex339/em460 – biochemical, MLSMR library, data from DPM-DC assay, artefact control, profiling panel; compound autofluorescence, ex339/em460 nm, NADH buffer; active compounds read high; 1 = no-compound wells, NADH background; fluorescence fold increase at 10 µM; 65,000 tested, 5.5% active;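 active = at 10 µM, mean starting fluorescence two-fold or more over control wells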;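 also: signal is the first read of a kinetic run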
Abs 340nm: compounds absorbing at 340 nm; compound absorbance at 340 nm, fold over control; fold change at 10 µM; 65,000 tested, under 10 active; AID 708;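 active = at 10 µM dose, initial 340 nm absorbance at least 2 fold that of control wells; inactive = change under 2 fold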;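 also: initial absorbance extrapolated from kinetic A340 decline of NADH oxidation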
Cdc25B block: human M-phase inducer phosphatase 2 inhibition | P30305 | 65,000 tested, 0.1% active | inhibition, %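 (compounds tested at 10 µM final in the well)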 | recombinant Cdc25B, OMFP fluorescence Ex485/Em525; in the data active = inhibition above about 50%
Target sequence (P30305 whole entry, looked up): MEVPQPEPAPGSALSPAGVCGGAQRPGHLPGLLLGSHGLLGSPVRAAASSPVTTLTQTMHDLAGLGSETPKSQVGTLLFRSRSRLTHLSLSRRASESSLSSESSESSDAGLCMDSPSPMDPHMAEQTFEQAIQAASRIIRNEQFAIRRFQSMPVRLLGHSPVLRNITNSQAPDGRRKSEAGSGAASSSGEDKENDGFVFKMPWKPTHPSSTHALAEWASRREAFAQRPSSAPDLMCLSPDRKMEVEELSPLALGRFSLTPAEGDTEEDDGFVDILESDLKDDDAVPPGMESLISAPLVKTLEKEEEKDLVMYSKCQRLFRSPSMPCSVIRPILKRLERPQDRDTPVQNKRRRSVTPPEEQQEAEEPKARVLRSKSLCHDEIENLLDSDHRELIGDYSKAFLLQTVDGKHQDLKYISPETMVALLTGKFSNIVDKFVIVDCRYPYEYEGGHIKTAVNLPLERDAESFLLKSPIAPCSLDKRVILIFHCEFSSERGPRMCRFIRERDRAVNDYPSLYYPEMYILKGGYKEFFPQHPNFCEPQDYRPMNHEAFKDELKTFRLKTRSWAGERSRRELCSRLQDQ
NADH enzymes: inhibitors of enzymes used to reach an NAD/NADH endpoint. coupled PK/LDH NADH assays, four targets. IC50, µM (top dose mostly 10 µM), for the others: at the highest dose inhibition. 65,000 tested, 0.02% active;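 active = single-dose screening hits from any of four coupled enzyme assays that gave an IC50 when retested across doses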;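 also: the DPM-DC format reads NADH fluorescence rather than 340 nm absorbance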
Numbers without * were called inactive; ? = inconclusive; . = not tested or not shown. A selection: hits, their analogues and other compounds. The true share with any hit is near 5.7%.

SMILES	Hsp90 block	MKP-1 inh	Autofluor 339	Abs 340nm	Cdc25B block	NADH enzymes
COC(=O)c1ccccc1NC(=O)N1CCN(C(=O)c2ccco2)CC1	-4	-3	1.6	1	-5	7%
COc1cc2[nH]c3c(N4CCN(c5ccc(Cl)cc5)CC4)ncnc3c2cc1OC	-6	25	2.4*	1.1	9	3%
COCCn1c(=NC(=O)CSCC(=O)Nc2cc(C)on2)sc2cc(C(=O)OC)ccc21	0	15	1.2	1.2	-3	5%
Cc1nc2c(c(=O)n1CCC1=CCCCC1)c1nc3ccccc3nc1n2/N=C/c1ccco1	-31	?	1.6	1.1	9	8%
CCOc1ccc2[nH]c(=O)c(CN(CCO)C(c3nnnn3C3CCCCC3)C(C)C)cc2c1 (configuration not stated)	-2	24	1.5	1.1	-11	3%
COc1ccc(C2C3=C(CCCC3=O)Nc3nc4ccccc4n32)cc1OC (configuration not stated)	-2	23	3*	1.2	-15	8%
COCCOC(=O)C1=C(C)NC2=C(C(=O)CC(C)(C)C2)C1c1cccnc1 (configuration not stated)	3	25	3.8*	1.1	-13	11%
COc1ccc(-c2cn3c4c(sc3n2)CCCC4)cc1	-5	9	1.1	1	-6	4%
CCCCNC(=O)c1sc2nc(C)cc(COC)c2c1-n1cccc1	-1	-6	1.1	0.99	7	4%
Cc1ccc2cc(CCNC(=O)C(C)(C)C)c(=O)[nH]c2c1	-2	11	1.2	1.1	-8	2%
CN(C)C(N)=NCCC[C@H](N)C(=O)O	-4	.	.	.	.	.
CCCn1c(=O)n(C)c(=O)c2c3oc(=O)c(NC(=O)c4ccc(F)cc4)cc3[nH]c21	-5	-1	1.1	1	-5	4%
CC1CCN(CCCn2c(=S)[nH]c3ccc(N4CCOCC4)cc3c2=O)CC1	-2	-6	3.2*	1.1	-6	13%
COc1ccc(NC(=O)C23CCC(C)(C(=O)C2)C3(C)C)cc1 (configuration not stated)	-2	4	1	1	-5	3%
Cc1nc2sc(C)c(C)c2c(=O)[nH]1	0	-15	1	1.1	-9	3%
CCOC(=O)c1[nH]c2ccc(Br)cc2c1NC(=O)CCN1CCC(C(=O)OCC)CC1	-5	-12	1.1	1	21	2%
Cc1nc(N)c(C#N)c(-c2ccccc2)c1C	1	-27	1.3	1.1	3	3%
COc1ccc(-n2nc3c(c2NC(=O)c2ccc(Br)cc2)CS(=O)C3)cc1 (configuration not stated)	55*	3	1	1	-3	4%
N=c1c(C(=O)NC2CCCC2)cc2c(=O)n3ccccc3nc2n1CCN1CCOCC1	-2	-20	1.9	1.1	0	5%
COc1ccc(S(=O)(=O)N(C)CC(=O)N2CCC(C(N)=O)CC2)cc1Cl	73*	-28	1.1	1	-4	5%
Cn1c(=O)c2c(nc(Oc3ccccn3)n2C)n(C)c1=O	-7	21	1.2	0.98	1	15%
C[N+](C)(C)CCO	-1	.	.	.	.	.
N#Cc1c2c(c(NCCCN3CCOCC3)n3c1nc1ccccc13)CCC2	-2	-1	3*	1	-17	12%
O=C(O)c1ccccc1NS(=O)(=O)c1ccc2c3c(cccc13)C(=O)N2	-3	-14	1.1	1	-4	7%
N#Cc1c(N2CCN(C(=O)c3ccco3)CC2)nc(-c2ccccc2)c2c1CCCC2	-3	-3	2.2*	1.1	-10	3%
SMILES	Hsp90 block	MKP-1 inh	Autofluor 339	Abs 340nm	Cdc25B block	NADH enzymes
CCOC(=O)c1c(NC(=O)c2nn(CC)cc2Br)sc(C)c1C	-2	8	3.5*	1.1	-10	4%
COc1ccc2c(c1)cc(C(=O)O)n2C	-1	-2	2.5*	1	-9	15%
Brc1ccc2nc3c(n2c1)CCCC3	-2	9	1.1	1.1	-5	5%
C[C@@](Cc1ccc(O)c(O)c1)(NN)C(=O)O	31	6	1.1	1	8	2%
Cc1cc2n(n1)C(c1ccsc1)Nc1ccccc1-2 (configuration not stated)	-4	-24	2.4*	1	-6	9%
Cc1oc2ccccc2c1-c1cn2c(n1)SCC2	-6	11	3.6*	1.1	3	16%
CC[C@@H](C)[C@H]1O[C@]2(CC[C@@H]1C)C[C@@H]1C[C@@H](C/C=C(\C)[C@@H](O[C@H]3C[C@H](OC)[C@@H](O[C@H]4C[C@H](OC)[C@@H](O)[C@H](C)O4)[C@H](C)O3)[C@@H](C)/C=C/C=C3\CO[C@@H]4[C@H](O)C(C)=C[C@@H](C(=O)O1)[C@]34O)O2	-3	.	.	.	.	.
CCCCc1cc(=O)oc2c(CN(C)C)c(O)ccc12	-2	9	3.6*	1.1	-1	9%
O=C(Cc1cccs1)Nc1ccc(NC(=O)c2ccco2)cc1	-4	12	1.1	1	-4	5%
CCOC(=O)c1cnn2c1[nH]c(=O)c1ccccc12	0	-19	2.3*	1	10	6%
Fc1ccc(-c2nc3nc4ccccc4nc3n2Cc2ccco2)cc1	-4	-3	1.4	1.1	-2	4%
O=C(Nc1cccc2c1C(=O)NC2=O)c1ccc(S(=O)(=O)N2CCCC2)cc1	-2	1	2.3*	1	-4	8%
CCC(C)NC(=O)c1ccccc1C(=O)NC(C)CC (configuration not stated)	2	1	1.1	1.1	-5	2%
COC(=O)c1ccc(C(=O)OC)c(NS(=O)(=O)c2ccc(NC(C)=O)cc2)c1	6	19	2.2*	1.1	-7	3%
CCOC(=O)N1C(=O)c2cc(OC)ccc2S1(=O)=O	-3	-9	1.2	1	42	19µM*
O=c1[nH]c2cc3c(cc2cc1CN(Cc1ccccc1)Cc1nnnn1Cc1ccco1)OCCO3	-2	4	2.5*	1	5	10%
CC12CC(NC(=O)N1c1ccc(C(=O)N3CCN(c4ccc(F)cc4)CC3)cc1)c1ccccc1O2 (configuration not stated)	0	53*	1.1	1	8	1%
COc1ccc(-c2cn3cc(C)ccc3n2)cc1OC	-2	-2	2.5*	1	-1	2%
CCc1ccccc1N(CC(=O)NCc1ccco1)C(=O)c1snc(C(N)=O)c1N	-9	2	3.3*	1.1	4	6%
CC(=O)Nc1cccc(Oc2ccc3c(c2)C(=O)N(CCC(=O)O)C3=O)c1	-1	2	1.1	1	0	5%
CCOC(=O)CC1C(=O)NCCN1C(=O)c1cc2c(=O)n3cccc(C)c3nc2s1 (configuration not stated)	-5	10	2.1*	1.1	6	10%
